40 compounds from PubChem BioAssay (EPA / NIEHS) can be followed below.

The source made the active and inactive calls. The calls were made as follows: active = hit-call score of the fitted dose curve at least 0.9, where 1 is the maximum; inactive = score below 0.9.

A short description of the experiment: ATG_E_Box_CIS: Attagene CIS-FACTORIAL HepG2 Assay for human Enhancer Box (E-box) (AID 2282936). The conditions noted are these: HepG2 E-box cis-reporter transcription, actives raise or lower the signal. The procedure: ATG_CIS is a cell-based, multiplexed-readout assay that uses HepG2, a human liver cell line, with measurements taken at 24 hours after chemical dosing in a 24-well plate.ATG_E_Box_CIS is one of 52 assay component(s) measured or calculated from the ATG_CIS assay. It is designed to make measurements of mRNA induction, a form of inducible reporter, as detected with fluorescence intensity signals by Reverse transcription polymerase chain reaction (RT-PCR) and Capillary electrophoresis technology.Data from the assay component ATG_E_Box_CIS was analyzed into 1 assay endpoint. This assay endpoint, ATG_E_Box_CIS, was analyzed with bidirectional fitting relative to DMSO as the negative control and baseline of activity. Using a type of inducible reporter, measures of mRNA for gain or loss-of-signal activity can be used to understand the reporter gene at the transcription factor-level as they relate to the gene USF1. Furthermore, this assay endpoint can be referred to as a primary readout, because this assay has produced multiple assay endpoints where this one serves a reporter gene function. To generalize the intended target to other relatable targets, this assay endpoint is annotated to the dna binding intended target family, where the subfamily is basic helix-loop-helix protein.
Human liver HepG2 cells are transiently transfected with multiple reporter transcription units (MRTUs) in 6-well plates using FuGene 6 reagent (Roche; 3 ml FuGene/1 mg DNA). The MRTU constructs are regulated by a cis-regulating element (promoter). […] A major difference between the CIS and TRANS system is that in CIS activities of endogenous TFs are measured, whereas the TRANS assay evaluates changes in activities of exogenous, chimeric NR-Gal4 proteins. […] At the end of 24 hour incubation, total RNA was isolated using TriZol reagent (Invitrogen). The isolated RNA is then reverse-transcribed using oligo(dT) primer and Mo-MLV reverse transcriptase (Invitrogen) with DNAse I (Ambion) treatment for 30 min. The one-tenth of the produced cDNA was amplified by PCR using Taq DNA polymerase (Invitrogen) and two reporter sequence-specific primers. The PCR products were fluorescently labeled by primer extension with 6-arboxyfluorescein (6-FAM) 5'-labeled reporter sequence-specific primer (2 min at 95 C, 20 s at 68 C and 10 min at 72 C) and these products were digested with 5U of HpaI (New England Biolabs) for 2h at 37 C. The fragments were purified using Qiaquick PCR columns (Qiagen), analyzed on an ABI 3130xL genetic analyzer (Applied Biosystems) with peak positions identified by using a set of X-rhodamine (ROX)-labeled MapMarker1000 molecular weight standards (BioVentures). The raw capillary electrophoresis data was processed using Attagraph software (Attagene).
For the compound `Cc1ncc([N+](=O)[O-])n1C`, the outcome was inactive. Regarding `O=C1NC(=O)c2ccccc21`, the result was inactive. The same measure, in the same setting: the entry for `Nc1cc([N+](=O)[O-])ccc1O` is “inactive”; for `CC(C)=CCC[C@H](C)CC=O` it is “inactive”; for `COc1cc(C=O)ccc1OC(=O)C(C)C` it is “inactive”. Consider `C=C(C)C(=O)Nc1ccc(Cl)c(Cl)c1`, for which the result was inactive. As to `COc1ccc(OC)c(OC)c1`, the result was inactive. Still for that read-out and setting: the same measure for `CCn1c2ccccc2c2cc(N)ccc21`: “inactive”; for `CC(C)[C@H]1CC[C@@H](C)CC1=O`: “inactive”. For the compound `C=CC(=O)OCC(O)COc1ccccc1` (stereo not given), the AC50 was 38.8 µM (active). `CNCCO`: the outcome was inactive. The same measure, in the same setting: the entry for `CCOC(=S)SSC(=S)OCC` is “inactive”; for `CC(C)OP(=O)(CP(=O)(OC(C)C)OC(C)C)OC(C)C` it is “inactive”; for `NCCCN1CCOCC1` it is “inactive”. On the same count and under the same terms, the entry for `COc1ccc(Cl)cc1C` is “inactive”; for `O=C(O)c1cn(-c2ccc(F)cc2)c2cc(N3CCNCC3)c(F)cc2c1=O` it is “inactive”; for `Cc1cc(C2(c3cc(C)c(O)cc3C)OS(=O)(=O)c3ccccc32)c(C)cc1O` it is “inactive”.

`COc1cc2ncnc(Nc3cccc(Cl)c3)c2cc1OC`: the result was inactive. Turning to `CCC/C=C/C=O`, the outcome was inactive. Turning to `CCCCCCCCCCN`, the result was inactive.

`CCCCNC(=O)NS(=O)(=O)c1ccc(C)cc1`: the outcome was inactive. Regarding `CN(CCOc1ccc(CC2SC(=O)NC2=O)cc1)c1ccccn1` (stereo not given), the result was inactive. In the case of `COc1cc(C)cc(O)c1`, the result was inactive. The same measure, in the same setting: the same measure for `CCCC(C)C=O` (stereo not given): “inactive”; for `COc1ccnc(CS(=O)c2nc3cc(OC(F)F)ccc3[nH]2)c1OC` (stereo not given): “inactive”; for `Nc1cc(N)cc(C(=O)O)c1`: “inactive”. For `CCCCC[Si](OCC)(OCC)OCC`, the outcome was inactive.

On to `O=[N+]([O-])c1ccc(C=Cc2ccc([N+](=O)[O-])cc2S(=O)(=O)O)c(S(=O)(=O)O)c1`, for which the outcome was inactive. Still for that read-out and setting: the same measure for `CN(C)c1ccc(O)c2c1C[C@H]1C[C@H]3[C@H](N(C)C)C(=O)C(C(N)=O)=C(O)[C@@]3(O)C(=O)C1=C2O`: “inactive”; for `NCCNCCN`: “inactive”; for `CNC[C@H](O)c1cccc(O)c1`: “inactive”. `O=C(O)CCCCCCCCCCC(=O)O`: the outcome was inactive. Take `COC(=O)C1=C(C)NC(C)=C(C(=O)OCCN(C)Cc2ccccc2)C1c1cccc([N+](=O)[O-])c1` (stereo not given): the AC50 is 19.4 µM (active). As to `Cc1ccc(Nc2ccc(O)c3c2C(=O)c2ccccc2C3=O)cc1`, the AC50 is 20.3 µM (active). As for `CC(=O)/C=C/C1=C(C)CCCC1(C)C`, the outcome was inactive. The same measure, in the same setting: the same measure for `CCO[Si](CCCS)(OCC)OCC`: “inactive”. Same read-out and setting: the same measure for `CC(C)c1cccc(O)c1`: “inactive”; for `CCCOCC(C)O` (stereo not given): “inactive”; for `OCCN1CCNCC1`: “inactive”.

With `CC(C)=CCCC(C)=CCCC(C)=CCO`, the result was inactive.

In general, AC50 refers to the midpoint of the concentration-response curve, whichever way the signal moves.
